Data as given in the supplement of paper PMC9262897, “Low-cost anti-mycobacterial drug discovery using engineered E. coli” (Nature Communications, 2022).
Where a name gives a salt, the structure may show the parent alone. ± gives the standard deviation of the averaged measurements.

Experiments:
Test in all cases: growth (OD600 after 10 h); higher = more growth (less inhibition)
[1] = test system: E. coli TESEC Alr+ wild-type control; settings: compound 0.1 mM; raw OD600 reference: median of DMSO wells 0.241, cell-free background 0.041
Protocol: (§1)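 TESEC Mtb Alr E. coli, or the Alr+ wild-type control, in 384-well plates with Prestwick library compounds at 0.1 mM and 1% DMSO, across arabinose induction levels of 1E3 to 1E7 nM. Growth is read as OD600 after 10 h at 37 °C in triplicate biological replicates.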

[2] = test system: E. coli TESEC Mtb Alr; settings: compound 0.1 mM
Protocol: as §1

[3] = test system: E. coli TESEC Mtb Asd; settings: compound 0.1 mM
Protocol: (§2)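 TESEC E. coli strains in which the native enzyme is deleted and replaced by arabinose-inducible Mtb Asd, DapB, CysH or TrpD, each grown in its selective medium. Strains were screened against the Prestwick library at 0.1 mM and 1% DMSO in 384-well format at low and high arabinose induction. Growth is read as OD600 after 10 h in triplicate.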

[4] = test system: E. coli TESEC Mtb DapB; settings: compound 0.1 mM
Protocol: as §2

[5] = test system: E. coli TESEC Mtb Alr; settings: compound 0.1 mM; remark: listed apart in the source
Protocol: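 TESEC Mtb Alr E. coli (ΔaraC ΔtolC ΔentC Δalr ΔdadX, arabinose-inducible Mtb Alr) or the Alr+ wild-type control strain, grown in defined M9-fructose medium without D-alanine in 96-well plates with Prestwick library compounds at 0.1 mM and 1% DMSO. Low Alr induction is 0.1 µM arabinose and high induction is 10 mM arabinose.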

[6] = arabinose 1000 nM, raw OD600 reference: median of DMSO wells 0.294, cell-free background 0.041
[7] = arabinose 10000 nM, raw OD600 reference: median of DMSO wells 0.264, cell-free background 0.041
[8] = arabinose 100000 nM, raw OD600 reference: median of DMSO wells 0.201, cell-free background 0.041
[9] = arabinose 1000000 nM, raw OD600 reference: median of DMSO wells 0.193, cell-free background 0.041
[10] = arabinose 10000000 nM, raw OD600 reference: median of DMSO wells 0.146, cell-free background 0.041
[11] = arabinose induction (level): High, raw OD600 reference: median of DMSO wells 0.331, cell-free background 0.041
[12] = arabinose induction (level): Low, raw OD600 reference: median of DMSO wells 0.417, cell-free background 0.041
[13] = arabinose induction (level): High, raw OD600 reference: median of DMSO wells […], cell-free background 0.041
[14] = arabinose induction (level): Low, raw OD600 reference: median of DMSO wells 0.227, cell-free background 0.041
[15] = arabinose 100 nM, raw OD600 reference: median of DMSO wells 0.413, cell-free background 0.052
[16] = arabinose 10000000 nM, raw OD600 reference: median of DMSO wells […], cell-free background 0.052

SMILES	growth [1]	growth [2, 6]	growth [2, 7]	growth [2, 8]	growth [2, 9]	growth [2, 10]	growth [3, 11]	growth [3, 12]	growth [4, 13]	growth [4, 14]	growth [5, 15]	growth [5, 16]
CC(=O)[C@H]1CC[C@H]2[C@@H]3CCC4=CC(=O)CC[C@]4(C)[C@H]3CC[C@]12C [Progesterone]	0.139 ± 0.0043	0.175 ± 0.01	0.234 ± 0.01	0.145 ± 0.015	0.117 ± 0.0027	0.15 ± 0.012	0.143 ± 0.0076	0.219 ± 0.012	0.178 ± 0.015	0.182 ± 0.013	0.292 ± 0.059	0.0648 ± 0.0061
COC(=O)[C@H](c1ccccc1Cl)N1CCc2sccc2C1 [Clopidogrel]	0.0938 ± 0.0032	0.0873 ± 0.0047	0.0411 ± 0.0013	0.0991 ± 0.004	0.0439 ± 0.00078	0.0663 ± 0.00069	0.158 ± 0.014	0.128 ± 0.0029	0.153 ± 0.015	0.159 ± 0.012	0.38 ± 0.016	0.0754 ± 0.014
CN1CCC(=C2c3ccccc3C=Cc3ccccc32)CC1 [Cyproheptadine hydrochloride]	0.145 ± 0.0056	0.163 ± 0.02	0.16 ± 0.0079	0.12 ± 0.0049	0.0596 ± 0.00044	0.0772 ± 0.00078	0.15 ± 0.0059	0.186 ± 0.0032	0.175 ± 0.015	0.192 ± 0.011	0.4129 ± 0.0017	0.276 ± 0.016
C=C1C(=O)O[C@H]2[C@H]1CC/C(C)=C/CC[C@@]1(C)O[C@@H]21 [Parthenolide]	0.157 ± 0.0041	0.303 ± 0.0032	0.27 ± 0.0042	0.232 ± 0.014	0.185 ± 0.0044	0.157 ± 0.0078	0.155 ± 0.0046	0.269 ± 0.036	0.2 ± 0.0037	0.224 ± 0.022	0.404 ± 0.013	0.316 ± 0.02
CCC1NC(=O)c2cc(S(N)(=O)=O)c(Cl)cc2N1 (centres undefined) [Quinethazone]	0.248 ± 0.0085	0.281 ± 0.0094	0.266 ± 0.0054	0.219 ± 0.0029	0.199 ± 0.0047	0.13 ± 0.0037	0.419 ± 0.029	0.445 ± 0.051	0.212 ± 0.021	0.238 ± 0.047	0.415 ± 0.006	0.354 ± 0.022
COC(=O)Nc1nc2cc([S+]([O-])c3ccccc3)ccc2[nH]1 (centres undefined) [Oxfendazol]	0.251 ± 0.016	0.304 ± 0.014	0.2674 ± 0.00072	0.195 ± 0.024	0.165 ± 0.0037	0.1348 ± 0.00046	0.276 ± 0.08	0.382 ± 0.044	0.173 ± 0.0069	0.174 ± 0.042	0.407 ± 0.011	0.312 ± 0.022
CNS(=O)(=O)Cc1ccc2[nH]cc(CCN(C)C)c2c1 [Sumatriptan succinate]	0.226 ± 0.0042	0.298 ± 0.019	0.258 ± 0.0057	0.2 ± 0.024	0.193 ± 0.0067	0.137 ± 0.0028	0.372 ± 0.026	0.503 ± 0.03	0.206 ± 0.018	0.221 ± 0.028	0.417 ± 0.0056	0.353 ± 0.0071
Cc1cc(O)c(C(=O)N[C@@H](C(=O)N[C@@H]2C(=O)N3C(C(=O)O)=C(CSc4nnnn4C)CS[C@H]23)c2ccc(O)cc2)cn1 [Cefpiramide]	0.2668 ± 0.0012	0.3183 ± 0.00044	0.245 ± 0.0057	0.217 ± 0.015	0.208 ± 0.027	0.135 ± 0.0067	0.356 ± 0.063	0.375 ± 0.077	0.214 ± 0.007	0.239 ± 0.035	0.419 ± 0.016	0.3403 ± 0.00045
COc1cc(Cc2cnc(N)nc2N)cc(OC)c1OC [Trimethoprim]	0.0601 ± 0.0005	0.04863 ± 0.00047	0.0442 ± 0.00076	0.04953 ± 0.00035	0.04553 ± 0.0004	0.0534 ± 0.00081	0.0958 ± 0.044	0.0867 ± 0.014	0.0742 ± 0.0018	0.0572 ± 0.0041	0.0922 ± 0.026	0.0701 ± 0.0035
CC[N+](CC)(CC)CCC(O)(c1ccccc1)C1CCCCC1 (centres undefined) [Tridihexethyl chloride]	0.2104 ± 0.0021	0.298 ± 0.015	0.2775 ± 0.0026	0.199 ± 0.019	0.185 ± 0.015	0.144 ± 0.0075	0.349 ± 0.028	0.369 ± 0.085	0.207 ± 0.026	0.233 ± 0.037	0.417 ± 0.0044	0.335 ± 0.018
COc1ccccc1OCCNCC(O)COc1cccc2[nH]c3ccccc3c12 (centres undefined) [Carvedilol]	0.0443 ± 0.0033	0.0415 ± 0.00062	0.046 ± 0.0023	0.0419 ± 0.00047	0.04137 ± 0.0004	0.0456 ± 0.0015	0.0533 ± 0.004	0.0496 ± 0.0017	0.0942 ± 0.026	0.06 ± 0.004	0.4106 ± 0.0016	0.0825 ± 0.025
CC(C)(S)C(N)C(=O)O (racemic) [D,L-Penicillamine]	0.251 ± 0.0054	0.307 ± 0.016	0.2563 ± 0.0018	0.187 ± 0.021	0.187 ± 0.0061	0.146 ± 0.0078	0.307 ± 0.03	0.413 ± 0.018	0.18 ± 0.023	0.205 ± 0.024	0.403 ± 0.0076	0.35 ± 0.014
CC(=O)c1ccc2c(c1)N(CCCN1CCC(CCO)CC1)c1ccccc1S2 [Piperacetazine]	0.161 ± 0.0078	0.183 ± 0.0095	0.276 ± 0.015	0.222 ± 0.0061	0.115 ± 0.0049	0.133 ± 0.0052	0.175 ± 0.0042	0.222 ± 0.015	0.203 ± 0.016	0.243 ± 0.023	0.3984 ± 0.0027	0.27 ± 0.039
CCCc1cc(C(N)=S)ccn1 [Prothionamide]	0.245 ± 0.011	0.295 ± 0.0059	0.269 ± 0.013	0.184 ± 0.028	0.174 ± 0.014	0.136 ± 0.0019	0.231 ± 0.011	0.388 ± 0.046	0.208 ± 0.013	0.221 ± 0.036	0.414 ± 0.013	0.36 ± 0.021
CNCC[C@@H](Oc1ccccc1C)c1ccccc1 [Tomoxetine hydrochloride]	0.216 ± 0.0098	0.254 ± 0.0027	0.272 ± 0.0044	0.211 ± 0.019	0.139 ± 0.0019	0.173 ± 0.0034	0.205 ± 0.024	0.294 ± 0.021	0.18 ± 0.0036	0.263 ± 0.047	0.407 ± 0.0067	0.326 ± 0.018
O=P(O)(O)C(O)(Cn1ccnc1)P(=O)(O)O [Zoledronic acid hydrate]	0.241 ± 0.0059	0.279 ± 0.0055	0.278 ± 0.0062	0.192 ± 0.022	0.211 ± 0.0037	0.134 ± 0.0016	0.257 ± 0.083	0.357 ± 0.034	0.193 ± 0.0053	0.279 ± 0.069	0.421 ± 0.011	0.294 ± 0.021
c1ccc(C2CN3CCSC3=N2)cc1 (centres undefined) [Tetramisole hydrochloride]	0.244 ± 0.003	0.303 ± 0.011	0.259 ± 0.0099	0.242 ± 0.045	0.176 ± 0.0046	0.16 ± 0.0039	0.257 ± 0.033	0.358 ± 0.046	0.203 ± 0.02	0.252 ± 0.035	0.408 ± 0.014	0.316 ± 0.015
